Consider 9 compounds from PubChem BioAssay (NCATS).

Test [1] is described as follows: Cell Viability - BJ (AID 421; calls by dose curve;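 also: potency is read from the fitted curve at half-maximal effect; cells exposed to compound for 40 hours at 37 °C before readout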). The following applies: BJ fibroblast viability, qHTS. In outline:
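Normal human BJ foreskin fibroblasts, 1500/well in complete medium, treated 40 hr at 37 °C. Cellular ATP by CellTiter-Glo luminescence; normalized to DMSO and 100 uM tamoxifen, AC50 from Hill fit.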

Test [2] is described as follows: Cell Viability - HepG2 (AID 433; calls by dose curve;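 also: potency is read from the fitted curve at half-maximal effect; cells exposed to compound for 40 hours; potency for ATP loss meaning cytotoxicity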). As to conditions: qHTS. In a few lines: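 Cytotoxicity read as ATP loss (CellTiter-Glo luminescence) after 40 hr compound exposure of HepG2, 1500 cells/well, 37 °C. AC50 by Hill equation; 0% set by DMSO, 100% inhibition by 100 uM tamoxifen.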
(In general: Quantitative high-throughput screening tests each substance at several concentrations.)

Test [3] in a line: Cell Viability - Mesenchymal (AID 546).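 Also: cells exposed to compound for 40 hours before reading.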 The following applies: mesenchymal cells viability, qHTS; activity change, negative = cytotoxicity: at 91.7 µM (top of the series). In outline:
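Normal human renal glomerulus-derived kidney mesenchymal cells, 1000 per well in complete medium, were treated with compounds for 40 hr at 37 °C. Viability was read as intracellular ATP by CellTiter-Glo luminescence; AC50 values came from Hill-equation fits of qHTS concentration-response data.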

A short description of test [4]: Cellular Toxicity (caspase-3) Jurkat (AID 655).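 Also: cells exposed to compound for 16 h at 37 °C before reading.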 Also: potency is read from the fitted curve at half-maximal effect. The following applies: Jurkat caspase-3 activation, luminescence; caspase-3 activation: at 92.2 µM (top of the series), DMSO = 0%, tamoxifen = 100%. In a few lines: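 Luminescent Caspase-Glo 3/7 read-out (20 min, room temperature) after 16 h compound treatment at 37 C of 5000 Jurkat cells per well. AC50 derived by Hill-equation fitting, scaled between DMSO basal and 100 uM tamoxifen stimulation.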

Test [5] in a line: Cell Viability - LYMP2-003 (AID 965).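 Also: cells exposed to compounds for 24 h before reading; nearly all actives have a fitted effect of over 50% in size.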 Also: potency is read from the fitted curve at half-maximal effect.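 As to activity change, negative = cytotoxicity: 0% = DMSO only and full effect = 92 µM tetraoctylammonium bromide.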 As to conditions: LYMP2-003 lymphoblastoid cell viability; series mostly up to 92.2 µM. In outline: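 CellTiter-Glo luminescence quantified ATP loss after 24 h compound treatment of LYMP2-003 lymphoblastoid cells at 37 C. Titration series were fitted with the standard Hill equation to give AC50.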
Test [6] can be described thus: Cell Viability - LYMP2-023 (AID 975).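 Also: cells exposed to compound for 24 hours at 37 °C; nearly all actives have a fitted effect of over 55% in size.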 Also: potency is read from the fitted curve at half-maximal effect.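 As to activity change, negative = cytotoxicity: cellular ATP measured by luciferase luminescence as viability proxy; plate controls were DMSO only for no effect and 92 µM tetraoctylammonium bromide control for full effect.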 As to conditions: LYMP2-023 lymphoblastoid cell viability; series mostly up to 92.2 µM. In a few lines:
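2500 cells/well, 5 hr 37 C; cpd 24 hr 37 C; CellTiter-Glo, 30 min RT; luminescence. qHTS conc-response, Hill fit -> AC50. Pos ctrl tetraoctylammonium bromide.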

Test [7] is described as follows: Cell Viability - LYMP2-025 (AID 976). Also: potency is read from the fitted curve at half-maximal effect.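 As to activity change, negative = cytotoxicity: plate controls were DMSO only for no effect and tetraoctylammonium bromide control for full effect.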 The following applies: LYMP2-025 lymphoblastoid cell viability; series mostly up to 92.2 µM. In a few lines: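 Seed 2500 LYMP2-025 cells/well; 5 hr at 37 C; add compound; 24 hr at 37 C; add CellTiter-Glo; 30 min RT; read luminescence. AC50 from Hill-modelled concentration-response.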
The nature of test [8]: Cell Viability - LYMP2-002 (AID 977). Also: potency is read from the fitted curve at half-maximal effect. The following applies: LYMP2-002 lymphoblastoid cell viability, qHTS; series mostly up to 92.2 µM. In a few lines: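 Luminescent ATP readout (CellTiter-Glo, 30 min room temperature) after 24 h compound exposure at 37 C of a human lymphoblastoid line, 2500 cells/well. AC50 values derived by standard Hill fitting of qHTS concentration-response data.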

The nature of test [9]: Cell Viability - LYMP2-016 (AID 984).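 Also: cells exposed to compound for 24 hours at 37 °C; nearly all actives have a fitted effect of over 55% in size.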 Also: potency is read from the fitted curve at half-maximal effect. As to activity change, negative = cytotoxicity: % is scaled to controls: 0 for no effect and ±100 for the full control effect. The following applies: LYMP2-016 lymphoblastoid cell viability, qHTS; series mostly up to 92.2 µM. In outline:
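Cytotoxicity was scored by luminescent ATP content (CellTiter-Glo) after 24 h compound exposure at 37 C of a human lymphoblastoid line at 2500 cells/well. Concentration-response data were fitted to the Hill equation for AC50.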

Test [10] can be described thus: Cell Viability - LYMP2-026 (AID 989). Also: nearly all actives have a fitted effect of over 50% in size. Also: potency is read from the fitted curve at half-maximal effect. The following applies: LYMP2-026 lymphoblastoid cell viability, qHTS; series mostly up to 92.2 µM. In a few lines:
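Luminescent ATP signal (CellTiter-Glo, 30 min room temperature) measures viable lymphoblastoid cells after 24 hr compound treatment at 37 C. Decreased ATP reflects acute toxicity; AC50 values come from Hill-equation modeling.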

A short description of test [11]: qHTS assay for small molecule antagonists of retinoid X receptor alpha signaling (AID 588546; active = well fitted inhibition curve with a large enough effect in the signal ratio, with a control signal flat, not every such curve was filed as active; the % refers to the signal ratio;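 also: cells stimulated with 9-cis-retinoic acid as agonist; % is scaled to controls: 0 for no effect and ±100 for the full control effect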). The following applies: HEK293T RXRa-UAS-bla, beta-lactamase ratio, antagonist mode; measured here: W530 green channel, cytotoxicity proxy. In a few lines:
(§1)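 Beta-lactamase reporter inhibition, read as CCF4 fluorescence ratio (ex 405, em 460/530 nm) after 2 h at RT. HEK293T UAS-bla cells, 2500/well, were stimulated with 9-cis-RA at 500 or 100 nM final alongside test compound for 18 h at 37 C.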

Test [12] concerns the target Retinoic acid receptor RXR-alpha (Homo sapiens) (UniProt P19793). The description is as above. As to conditions: HEK293T RXRa-UAS-bla, beta-lactamase ratio, antagonist mode. In a few lines: as §1
The nature of test [13]: qHTS assay for environmental chemicals that activate the Aryl hydrocarbon Receptor (AhR) signaling pathway (AID 651777). Also: % of control where 0% means no effect; nearly all actives have a fitted effect of over 15% in size. As to conditions: 1A2-DRE human hepatoma cells, luciferase, 24 h; activation: stronger effect = higher value. In outline: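 Stable CYP1A2 promoter/DRE-luciferase human hepatoma line treated 24 hr; One-Glo luminescence, 30 min RT.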
Test [14] in a line: Cell Viability - LYMP2-011 (AID 969).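 Also: cells exposed to compound for 24 hours; nearly all actives have a fitted effect of over 60% in size.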 Also: potency is read from the fitted curve at half-maximal effect. As to conditions: LYMP2-011 lymphoblastoid cells viability; series mostly up to 92.2 µM. In outline:
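2500 cells/well, 5 hr 37 C; compound added, 24 hr 37 C; CellTiter-Glo 30 min RT; luminescence. qHTS concentration-response, Hill-equation AC50. Tetraoctylammonium bromide positive control.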

Test [15] in a line: Cell Viability - LYMP2-021 (AID 974).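 Also: compound exposure lasts 24 hours at 37 °C; nearly all actives have a fitted effect of over 55% in size.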 Also: potency is read from the fitted curve at half-maximal effect. As to activity change, negative = cytotoxicity: % is scaled to controls: 0 for no effect and ±100 for the full control effect. The following applies: LYMP2-021 lymphoblastoid cells viability; series mostly up to 92.2 µM. In outline:
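Plate 2500 lymphoblastoid cells per well and incubate 5 hr at 37 C. Add compounds over a concentration range and incubate 24 hr at 37 C. Add CellTiter-Glo, wait 30 min at room temperature, read luminescence.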

Test [16] is described as follows: Cell Viability - LYMP2-008 (AID 980). Also: nearly all actives have a fitted effect of over 60% in size. Also: potency is read from the fitted curve at half-maximal effect. As to activity change, negative = cytotoxicity: % is scaled to controls: 0 for no effect and ±100 for the full control effect. The following applies: LYMP2-008 lymphoblastoid cell viability, qHTS; series mostly up to 92.2 µM. In outline:
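qHTS, human lymphoblastoid line, 2500 cells/well; 5 hr preincubation, 24 hr compound, 37 C. CellTiter-Glo ATP luminescence. AC50 via Hill equation. Tetraoctylammonium bromide positive control.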

Test [17] in a line: Cell Viability - LYMP2-014 (AID 983). Also: nearly all actives have a fitted effect of over 50% in size. Also: potency is read from the fitted curve at half-maximal effect.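 As to activity change, negative = cytotoxicity: plate controls were DMSO only for no effect and 92 µM tetraoctylammonium bromide for full effect.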 As to conditions: LYMP2-014 lymphoblastoid cells, viability qHTS; series mostly up to 92.2 µM. In outline:
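Luminescent ATP signal (CellTiter-Glo, 30 min at room temperature) serves as the viability read-out after 24 hr compound exposure at 37 C. Cells were seeded at 2500 per well and settled 5 hr beforehand.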

A short description of test [18]: Cell Viability - LYMP2-018 (AID 985). Also: nearly all actives have a fitted effect of over 50% in size. Also: potency is read from the fitted curve at half-maximal effect.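 As to activity change, negative = cytotoxicity: plate controls were DMSO only for no effect and tetraoctylammonium bromide at 92 µM for full effect.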 As to conditions: LYMP2-018 lymphoblastoid cells, viability (qHTS); series mostly up to 92.2 µM. In outline: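 Luminescent ATP signal (CellTiter-Glo, read after 30 min at room temperature) reports viable cells after 24 hr compound treatment at 37 C. Concentration-response data were fitted to the standard Hill equation for AC50.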

Test [19] in a line: Cell Viability - LYMP2-022 (AID 987). Also: nearly all actives have a fitted effect of over 55% in size. Also: potency is read from the fitted curve at half-maximal effect. As to conditions: LYMP2-022 lymphoblastoid cell viability; series mostly up to 92.2 µM. In outline:
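qHTS: human lymphoblastoid cells 2500/well; 5 hr 37 C; cpd added; 24 hr 37 C; CellTiter-Glo, 30 min RT; luminescence. AC50 via Hill fit; tetraoctylammonium bromide positive ctrl.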

Test [20] can be described thus: Cell Viability - LYMP2-024 (AID 988). Also: nearly all actives have a fitted effect of over 60% in size. Also: potency is read from the fitted curve at half-maximal effect.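 As to activity change, negative = cytotoxicity: plate controls were DMSO only for no effect and 92 µM tetraoctylammonium bromide for full effect.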 As to conditions: LYMP2-024 lymphoblastoid cell viability; series mostly up to 92.2 µM. In a few lines: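 Steps: seed 2500 cells/well, 5 hr 37 C; add compound, 24 hr 37 C; add CellTiter-Glo, 30 min room temperature; read luminescence. AC50 derived by Hill modelling of concentration-dependent ATP loss.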

Where “and” joins values, the source holds several entries; their conditions need not be identical. Equal entries are not always repeated. Records with an inconclusive call do not appear. Calls of active or inactive are those of the source. Unless noted, calls follow the shape of the dose curve; as a rule, active = well fitted curve in the direction sought with a large enough effect; inconclusive = small, poorly fitted or top-dose-only effect, or another doubt; inactive = no such curve, though single readings can be large; an effect the other way counts as inactive or inconclusive.

Retinoic acid receptor RXR-alpha (Homo sapiens), sequence (P19793 whole entry, looked up): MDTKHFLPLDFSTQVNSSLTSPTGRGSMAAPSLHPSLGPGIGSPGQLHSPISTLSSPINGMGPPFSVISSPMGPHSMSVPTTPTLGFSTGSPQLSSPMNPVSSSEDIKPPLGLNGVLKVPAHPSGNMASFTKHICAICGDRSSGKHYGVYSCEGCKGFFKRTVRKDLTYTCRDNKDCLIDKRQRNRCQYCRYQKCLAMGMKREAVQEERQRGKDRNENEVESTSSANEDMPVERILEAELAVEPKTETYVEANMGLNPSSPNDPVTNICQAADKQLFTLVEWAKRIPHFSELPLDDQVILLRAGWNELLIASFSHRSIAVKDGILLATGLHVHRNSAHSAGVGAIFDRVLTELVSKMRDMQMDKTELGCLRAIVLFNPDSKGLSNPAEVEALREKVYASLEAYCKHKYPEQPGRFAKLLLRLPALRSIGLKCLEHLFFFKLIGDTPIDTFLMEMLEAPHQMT

Regarding `O=[N+]([O-])c1cc(Cl)c(Cl)c(Cl)c1Cl`, the Potency in test [1] and in test [2] was > 92 µM (inactive) each time. The Potency entry in test [3], in [4], in test [5], in [6], in [7] and in test [8] was “inactive” each time. The Potency result in [9] and in test [10] was “inactive” throughout. For the same compound, the max response in [11] was 11.9%; in [12] it was -21.8% (inactive). Further, the activation in test [13] was -0.451% (inactive).
`CCCCC(CC)COP(=O)(OCC(CC)CCCC)OCC(CC)CCCC` (stereo unspecified): the Potency in test [1] and in test [2] was > 92 µM (inactive) in each case. Also, the Potency result in test [3], in [4], in [5], in test [14], in test [15] and in test [6] was “inactive” each time. In addition, the Potency entry in test [7], in [8], in [16], in test [17], in test [9] and in test [18] was “inactive” in each case. Further, the Potency entry in test [19], in [20] and in test [10] was “inactive” in each case. Besides, the max response is -7.24% in [11] and -4.08% (inactive) in [12]. The activation in test [13] was -1.66% (inactive).
As for `C=CC(=O)OCCCCCCOC(=O)C=C`, the Potency in test [2] is > 92 µM (inactive); in test [5], 39.8 µM (active); in test [14], 39.8 µM (active); in test [15] it was 39.8 µM (active); in test [6], 39.8 µM (active); in test [7], 50.1 µM (active). Moreover, the Potency in [8] was 50.1 µM (active); in test [16], 50.1 µM (active); in test [17], 50.1 µM (active); in test [9] it was 39.8 µM (active); in test [18], 39.8 µM (active); in test [19] it was 39.8 µM (active). Further, the Potency in [20] was 31.6 µM (active); in [10], 39.8 µM (active). In addition, in test [4], the Potency entry was “inactive”. The max response was 3.39% and -7.34% in [11]; -43.4% (inactive) and 3.26% (inactive) in test [12]. Also, the activation in test [13] was -0.448% (inactive) and 0.963% (inactive).
For `Nc1ccccc1O`, the Potency is > 92 µM (inactive) in test [1], > 92 µM (inactive) in test [2] and 25.1 µM (active) in test [4]. Also, the Potency result in [3], in test [5], in test [14], in test [15], in [6] and in [7] was “inactive” in each case. The Potency entry in test [8], in [16], in test [17], in test [9], in [18] and in test [20] was “inactive” throughout. Further, in [10], the Potency entry was “inactive”. The results for the max response in [11] and in test [12] were 21.2% and -7.25% (inactive), respectively.
Regarding `CC(C)(C)C(=O)C1C(=O)c2ccccc2C1=O`, in [1], the Potency was > 92 µM (inactive). Moreover, the Potency entry in test [3], in test [4], in test [5], in [14], in [15] and in test [6] was “inactive” throughout. Also, the Potency result in test [7], in test [8], in test [17], in [9], in [18] and in [19] was “inactive” each time. Also, the Potency result in test [20] and in [10] was “inactive” in each case. Also, in [13], the activation is 5.77% (inactive).
Consider `Clc1nc2ccccc2nc1Cl`, for which the Potency in [1] and in test [2] was > 92 µM (inactive) throughout. Moreover, the Potency result in [3], in [4], in [5], in test [14], in test [6] and in [7] was “inactive” each time. In addition, the Potency entry in [8], in [16], in [17], in test [9], in test [18] and in test [10] was “inactive” in each case. For the same compound, the figures for the max response in [11] and in test [12] were -14.8% and 31% (inactive), respectively. Besides, the activation in test [13] is 0.0222% (inactive).
Regarding `O=C(OCC1CO1)C1CCCCC1C(=O)OCC1CO1` (stereo unspecified), the Potency in test [1] is > 92 µM (inactive); in test [2], > 92 µM (inactive); in test [5], 50.1 µM (active); in test [15] it was 50.1 µM (active); in test [18], 39.8 µM (active); in test [19] it was 39.8 µM (active). Besides, the Potency result in test [3] and in test [7] was “inactive” in each case. In addition, the activation in test [13] was 0.749% (inactive).
Regarding `O=CC(=O)c1ccccc1`, the Potency in [1] and in [2] was > 92 µM (inactive) throughout. The Potency result in [3], in test [4], in test [5], in [14], in test [6] and in test [7] was “inactive” throughout. The Potency entry in test [17] and in test [9] was “inactive” in each case. Further, the max response in [11] is -7.19%; in test [12], 6.37% (inactive). The activation in test [13] was 0.568% (inactive).
With `Cc1cc2nc(N)sc2cc1C`, the Potency in [1] was > 92 µM (inactive). Besides, the Potency entry in [4], in test [5], in test [14], in test [15], in test [6] and in [7] was “inactive” each time. For the same compound, the Potency entry in test [8], in test [16], in test [17], in [9], in test [18] and in [19] was “inactive” each time. The Potency entry in test [20] and in [10] was “inactive” throughout. Further, the max response was 0.388% in test [11] and 9.41% (inactive) in test [12].
